{
  "source": "PubChem BioAssay (EPA / NIEHS)",
  "note": "Active and inactive are the calls of the source. The calls were made as follows: active = hit-call score of the fitted dose curve at least 0.9, where 1 is the maximum; inactive = score below 0.9.",
  "data": [
    {"read-out": "Hypoxia-inducible factor 1-alpha (Homo sapiens) (UniProt Q16665)", "assay": "LTEA_HepaRG_HIF1A: Life Technologies and Expression Analysis (LTEA) Assay for Hypoxia-inducible factor 1 (HIF1A) Trancription factor using HepaRG (AID 2283503);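 also: HIF1A transcript by TaqMan qRT-PCR normalized to ACTB GAPDH and POLR2A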", "conditions": "mRNA level, 48 h; actives raise or lower the signal", "method": "LTEA_HepaRG is a cell based, multiplexed-readout assay that uses HepaRG, a human liver cell line, with measurements taken at 48 hours after chemical dosing on a 96-well plate.LTEA_HepaRG_HIF1A is one of 102 assay component(s) measured in the LTEA HepaRG cell culture assay. It is a marker of Cell proliferation, survival, death.Data from the assay component LTEA_HepaRG_HIF1A was analyzed into 1 endpoint. This assay endpoint, LTEA_HepaRG_HIF1A, was analyzed with bidirectional fitting relative to DMSO as the negative control and baseline of activity. Using a type of inducible reporter, measures of mRNA induction for gain or loss-of-signal activity can be used to understand regulation of transcription factor activity. To generalize the intended target to other relatable targets, this assay endpoint is annotated to the dna binding intended target family, where the subfamily is basic helix-loop-helix protein.\nA total of 1060 chemcials from the ToxCast library were tested in eight-point concentration-response experiments. Cell culture and cytotoxicity assays were conducted at Thermo Fisher Scientific's Custom Services facility (Madison, WI). A single lot of human HepaRG cells (Thermo Fisher Scientific, Frederick, MD) was used for the cell culture experiments. 96-well format collagen type I coated plates of human HepaRG cells were prepared using established methods. Briefly, cryopreserved HepaRG cells were thawed, plated at a density of approximately 100,000 cells/well in HepaRG Thaw, Plate, and General Purpose media (HPRG770, Thermo Fisher Scientific), and incubated for 48 hours. 0.5% DMSO was selected as vehicle control to balance the requisite need of DMSO in HepaRG cultures to maintain differentiation (for example, baseline metabolism, proportions of hepatocytes vs. cholangiocytes), while enabling further hepatic receptor pathway activation (for example, PXR and CAR) in response to chemical exposure. 48 hours after plating, the culture medium was replaced with HepaRG Serum-Free Incudtion Media. Cells were exposed to each test chemical in duplicate and maintained in CO2 incubators for another 48 hours. Chemical plates were thawed to room temperature and 200x concentrations of treatment groups were prepared. 8-point conentration-reponse curves were made with the highest exposure at 100 uM, followed by half-log dilutions, all in 0.5% DMSO. Each test plate contained variouse controls, induction positive controls (1mM phenobarbital), cytotoxicity positive controls ([…] aflatoxin B1), vehicle controls (0.5% DMSO), and total lysis controls (0.5% DMSO). Cell morphology images were taken using an Essen IncuCyte FLR automated microscope, with six 96-well plates imaged in about 24 minutes. Images were captured and exported and JPEG files. Spent culture media was transfered to black-well plates for the LDH assay, and remaining media was sorted at -80 C for later use. Cells were treated with RLT buffer and frozen until shipped for gene expression analysis. Total RNA was isolated from the cell suspension in 75 uL of Buffer RLT (Qiagen, Germantown, MD 20874) by Quintiles/Expression Analysis (Durham, NC) using a custom isolation procedure. Total RNA from each plate well was transferred to a preamplification plate. Fluidigm's 96.96 Dynamic ArrayTM (Fluidigm, Amsterdam, the Netherlands) technology was used for gene expression analyses by quantitative reverse transcription polymerase chain reaction (qRT-PCR, performed by Quintiles/Expression Analysis, Durham, NC)89. Standard TaqManTM Assays (Applied Biosystems/ThermoFisher Scientific, Foster City, CA) were used to assess the expression of 93 genes selected based on their selectivity and sensitivity to important hepatic receptors known to be modulated by environmental chemicals; importance in human hepatocyte functionality; and hepatotoxicity. […]", "values": [
      {"smiles": "Cc1ccc(N)cc1N", "outcome": "inactive"},
      {"smiles": "CC(C)(C)c1ccc(O)cc1", "outcome": "inactive"},
      {"smiles": "CCOc1ccc(C(C)(C)COCc2cccc(Oc3ccccc3)c2)cc1", "outcome": "inactive"},
      {"smiles": "O=[N+]([O-])c1ccc(Cl)c(Cl)c1", "outcome": "inactive"},
      {"smiles": "COCCOCCO", "outcome": "inactive"},
      {"smiles": "CSC(C)(C)C=NO", "outcome": "inactive"},
      {"smiles": "c1cc2c3c(cccc3c1)CC2", "outcome": "inactive"},
      {"smiles": "CCC1(c2ccccc2)C(=O)N=C(O)NC1=O", "note": "(stereo not given)", "outcome": "inactive"},
      {"smiles": "CC(Cl)(Cl)C(=O)O", "outcome": "inactive"},
      {"smiles": "c1ccc2c(c1)Nc1ccccc1S2", "outcome": "inactive"},
      {"smiles": "[N-]=[N+]=[N-]", "outcome": "inactive"},
      {"smiles": "O=[N+]([O-])c1ccccc1", "outcome": "inactive"},
      {"smiles": "CCCCCCCc1ccc(O)cc1", "outcome": "inactive"},
      {"smiles": "c1nc[nH]n1", "outcome": "inactive"},
      {"smiles": "CC(Cc1ccc(OCC(=O)O)cc1)NCC(O)c1csc(C(F)(F)F)n1", "note": "(stereo not given)", "outcome": "inactive"},
      {"smiles": "CCCN(CCC)c1c([N+](=O)[O-])cc(C(C)C)cc1[N+](=O)[O-]", "outcome": "inactive"},
      {"smiles": "c1ccc(OP(Oc2ccccc2)Oc2ccccc2)cc1", "outcome": "inactive"},
      {"smiles": "Nc1ccc2ccccc2c1", "outcome": "inactive"},
      {"smiles": "Cc1ccc(O)cc1C", "outcome": "inactive"},
      {"smiles": "ClC1=C(Cl)C2(Cl)C3C(Cl)C(Cl)CC3C1(Cl)C2(Cl)Cl", "note": "(stereo not given)", "AC50": "4.98 µM (active)"},
      {"smiles": "Cc1cccc(N)c1", "outcome": "inactive"},
      {"smiles": "CCOS(=O)(=O)OCC", "outcome": "inactive"},
      {"smiles": "CCNc1nc(Cl)nc(NC(C)(C)C)n1", "outcome": "inactive"},
      {"smiles": "CCOP(=S)(OCC)SCSCC", "outcome": "inactive"},
      {"smiles": "Nc1cc2c3c(c1)C(c1ccccc1)=N[C@@H](NC(=O)c1cccnc1)C(=O)N3CC2", "outcome": "inactive"},
      {"smiles": "CC(C)(C)OOC(C)(C)C", "outcome": "inactive"},
      {"smiles": "Nc1ccc(Cl)cc1", "outcome": "inactive"},
      {"smiles": "CN(C)C(=O)Cl", "outcome": "inactive"},
      {"smiles": "O=C(O)C(Cl)Cl", "outcome": "inactive"},
      {"smiles": "CCCCc1ccccc1", "outcome": "inactive"},
      {"smiles": "ClC(Cl)(Cl)c1ccccc1", "outcome": "inactive"},
      {"smiles": "Cc1ccc([N+](=O)[O-])cc1C", "outcome": "inactive"},
      {"smiles": "CCCCN(CCCC)SN(C)C(=O)Oc1cccc2c1OC(C)(C)C2", "outcome": "inactive"},
      {"smiles": "CCOC(=O)c1ccccc1C(=O)OCC", "outcome": "inactive"},
      {"smiles": "CCOP(=S)(Oc1ccc([N+](=O)[O-])cc1)c1ccccc1", "note": "(stereo not given)", "outcome": "inactive"},
      {"smiles": "OCC1CO1", "note": "(stereo not given)", "outcome": "inactive"},
      {"smiles": "ClC(Cl)c1ccccc1", "outcome": "inactive"},
      {"smiles": "CCN(CC)c1ccccc1", "outcome": "inactive"},
      {"smiles": "CCC(C)(C)c1ccc(O)cc1", "outcome": "inactive"},
      {"smiles": "CCCCN(CCCC)N=O", "outcome": "inactive"}
    ]}
  ]
}
